Measles CPE: compounds protecting cells from measles virus cytopathic effect, primary screen, measles RdRp inhibitor project, single point, MLSMR library, absorbance; Measles virus-infected cells, CPE protection; protection (pct of control), % at 4 µM; 140,000 tested, 1.5% active; AID 841, 2007; in the data active = protection mostly above about 24%, no sharp cut-off; inactive = mostly below about 26%
CYP2C19 inhib: blockers of cytochrome P450 2C19 activity – biochemical, luminescence, ADME assay, primary screen | P33261 | inhibition, % at 5 µM | 96,000 tested, 21% active | CYP2C19 Supersomes, luciferin-H EGE luminescence, 30 min;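 active = CYP2C19 inhibition above a set limit at 5 µM in the primary screen, cut at about 50% in these data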;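 also: plate controls were negative control wells for no effect and 2.5 mM tranylcypromine positive control for full effect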
Target sequence (P33261 whole entry, looked up): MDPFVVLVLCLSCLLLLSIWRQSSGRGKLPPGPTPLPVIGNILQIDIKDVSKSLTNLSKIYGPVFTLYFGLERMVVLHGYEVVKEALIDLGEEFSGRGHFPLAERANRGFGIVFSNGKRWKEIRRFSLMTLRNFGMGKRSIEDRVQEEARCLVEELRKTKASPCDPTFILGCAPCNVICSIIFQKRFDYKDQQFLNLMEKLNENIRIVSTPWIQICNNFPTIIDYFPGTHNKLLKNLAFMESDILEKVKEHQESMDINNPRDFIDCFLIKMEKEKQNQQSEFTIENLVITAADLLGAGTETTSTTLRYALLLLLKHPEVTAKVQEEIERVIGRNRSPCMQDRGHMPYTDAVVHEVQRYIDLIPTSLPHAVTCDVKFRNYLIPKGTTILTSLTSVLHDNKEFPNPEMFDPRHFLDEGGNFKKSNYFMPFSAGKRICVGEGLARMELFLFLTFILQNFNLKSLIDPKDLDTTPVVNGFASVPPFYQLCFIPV
CYP2C19 activ: human CYP2C19 activators, primary screen, biochemical, luminescence; recombinant CYP2C19, luciferin-H EGE luminescence; active compounds read high; 0 = fully inhibited enzyme, 1 = untreated enzyme; Cytochrome P450 2C19 (Homo sapiens), P33261; 96,000 tested, under 10 active; activation factor at 5 µM; AID 1025, 2008;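 active = activation factor of at least 2 at 5 µM in the primary screen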;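 also: 0 = wells with 2.5 mM tranylcypromine and 1 = vehicle-only wells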
CYP2C9 inhib: blockers of cytochrome P450 2C9 activity – biochemical, luminescence, ADME assay, primary screen | P11712 | AID 777, 2007 | 96,000 tested, 20% active | CYP2C9 Supersomes, luciferin-H conversion | inhibition, % at 5 µM;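 active = blocking of liver enzyme CYP2C9 beyond about 50% at 5 µM, limit read from the data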
CYP2C9 activ: human CYP2C9 activators, primary screen, biochemical, luminescence; recombinant CYP2C9, luciferin-H conversion; active compounds read high; factor 1 = untreated enzyme, 0 = blocked; activation factor at 5 µM; 96,000 tested, 1.4% active; Cytochrome P450 2C9 (Homo sapiens), P11712;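 active = activation factor of 2 or more for CYP2C9 at a 5 µM dose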;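 also: 0 = sulfaphenazole-blocked wells and 1 = vehicle-only wells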
An asterisk follows results filed as active; nt = no result shown. Only some compounds are listed: those with a hit (about 22% of all), similar ones and a draw of the others.

SMILES | Measles CPE | CYP2C19 inhib | CYP2C19 activ | CYP2C9 inhib | CYP2C9 activ
O=C(Nc1nncs1)c1cccnc1Cl | 17 | nt | nt | nt | nt
CCC(C)(C)n1nnnc1C(c1ccc(C)cc1)N(Cc1ccco1)Cc1cccs1 (centres undefined) | 2 | -4 | 1 | 90* | 0.1
COc1ccc2c(c1)Cc1sc(NC(=O)c3cccs3)nc1-2 | 12 | 70* | 0.3 | 85* | 0.2
Cc1ccc(C(=O)ONc2ccc(N=NC(=O)c3ccccc3O)cc2)cc1 | 6 | 100* | 0 | 92* | 0.1
COC(=O)c1cc(=O)n(Cc2ccc3c(c2)OCO3)c(=Nc2ccc(F)cc2)s1 | 5 | 8 | 0.9 | 16 | 0.8
CCN(CCNC(=O)C1CCN(S(=O)(=O)c2cccc3cccnc23)CC1)c1ccccc1 | 20 | 32 | 0.7 | -199 | 3*
COC(=O)c1c(C(=O)OC)c2cc(C(=O)c3ccccc3)ccn2c1Cl | 5 | nt | nt | nt | nt
Cc1csc(NC(=O)CCC(=O)N(CC(=O)NC2CCCC2)Cc2ccco2)n1 | 23 | -4 | 1 | 0 | 1
CCN(CC)c1ccc2cc(C(C)=O)c(=O)oc2c1 | 43* | 12 | 0.9 | -10 | 1.1
O=C(COC(=O)CN1C(=O)c2ccccc2C1=O)Nc1ccc(S(=O)(=O)N2CCCC2)cc1 | 5 | -5 | 1.1 | 36 | 0.6
CCOC(=O)C(NCc1ccc(OC)cc1)(NC(C)=O)C(F)(F)F (centres undefined) | 1 | nt | nt | nt | nt
COc1cc2c(cc1OC)CN(Cc1ccc(C)s1)CC2 | 13 | 86* | 0.1 | 33 | 0.7
O=[N+]([O-])c1cccc(C2=NCCC(c3ccccc3)O2)c1 (centres undefined) | 8 | nt | nt | nt | nt
Cc1ccc(NC(=O)CCNS(=O)(=O)c2cc(Br)cnc2N)c(Cl)c1 | 14 | nt | nt | nt | nt
CCC(=O)N(CCC1(C(C)C)CCOC(C)(C)C1)Cc1ccco1 (centres undefined) | 5 | 59* | 0.4 | 14 | 0.9
CC(=O)c1cccc(NC(=O)N2CCCC2C(=O)Nc2cccc(C)c2)c1 (centres undefined) | 2 | 45 | 0.6 | 53* | 0.5
N#Cc1c(-c2cccs2)cc(C2CC2)nc1SCC(N)=O | 7 | 59* | 0.4 | 13 | 0.9
Cc1ccc2c(c1)C(N1CCCC1=O)CC(c1ccco1)N2 (centres undefined) | 15 | 78* | 0.2 | 29 | 0.7
CCCN1C(=O)/C(=C/c2ccc(N3CCCC3)c(C)c2)NC1=S | 4 | 53* | 0.5 | 53* | 0.5
Cc1cc(N)n(-c2ncnc3scc(-c4ccccc4)c23)n1 | 5 | 10 | 0.9 | 17 | 0.8
CCOc1ccc2nc(NCCNC(=O)C3CC3)c(C)cc2c1 | nt | 56* | 0.4 | 52* | 0.5
O=C(CS(=O)(=O)Cc1ccccc1)NCc1ccc2c(c1)OCO2 | 23 | 1 | 1 | -3 | 1
COc1ccc(OC)c(C(=O)C2COC(=O)C2)c1 (centres undefined) | 13 | 2 | 1 | -33 | 1.3
Cc1cccnc1NC(=O)CCCN1C(=O)c2ccccc2C1=O | 13 | 7 | 0.9 | -110 | 2.1*
CCOC(=O)c1cccc(NS(=O)(=O)c2cnc[nH]2)c1 | 13 | 26 | 0.7 | 74* | 0.3
SMILES | Measles CPE | CYP2C19 inhib | CYP2C19 activ | CYP2C9 inhib | CYP2C9 activ
Cc1ccc(CNC(=O)CCc2nc(-c3cccs3)no2)cc1 | 7 | 70* | 0.3 | 68* | 0.3
COc1ccc(NC(=O)COC(=O)c2cnccn2)cc1Cl | 6 | -6 | 1.1 | -10 | 1.1
CCOC(=O)c1ccc(N2Cc3ccccc3C2=NC(=O)c2cccs2)cc1 | 5 | nt | nt | nt | nt
COc1ccccc1/C=C/CN1CCN(c2ccccc2)CC1 | 3 | 82* | 0.2 | -16 | 1.2
COc1cc(/C=C2/C(=N)N3OC(C)=CC3=NC2=O)ccc1OCCOc1ccc(C)cc1 | 2 | 10 | 0.9 | 13 | 0.9
COc1cccc(C2CC(=O)Nc3cc4c(cc32)OCCO4)c1OC(C)C (centres undefined) | 21 | 49 | 0.5 | 63* | 0.4
O=[N+]([O-])c1ccc(Oc2cccc(Br)c2)c2ccncc12 | 7 | 58* | 0.4 | 16 | 0.8
C=C(C)c1cccc(C(C)(C)NC(=O)N2CCCC2)c1 | 4 | nt | nt | nt | nt
COC(=O)NNC(=O)Cc1cccc2ccccc12 | 19 | nt | nt | nt | nt
CCOC(=O)c1sc(/N=C/c2c(C)[nH]n(-c3ccccc3)c2=O)c(C#N)c1C | 17 | -10 | 1.1 | 28 | 0.7
Cc1c(C(=O)Nc2ccc(C(=O)O)cc2)cnn1C | 8 | -6 | 1.1 | 0 | 1
CCSc1nnc(-c2ccncc2)o1 | 3 | nt | nt | nt | nt
COc1ccc(Oc2c(C)oc3c(CN4CCOCC4)c(O)ccc3c2=O)cc1 | 34* | -8 | 1.1 | 3 | 1
CCC(C)(C)c1nnc(NC(=O)c2cccc([N+](=O)[O-])c2)s1 | 4 | nt | nt | nt | nt
Fc1ccc(CSc2nnc(Cc3sc(-c4ccccc4)nc3-c3ccccc3)o2)cc1 | 10 | 15 | 0.9 | 72* | 0.3
CC(NS(=O)(=O)c1ccc(OCC(=O)N2CCOCC2)c(Cl)c1)c1ccccc1 (centres undefined) | 2 | 49 | 0.5 | 64* | 0.4
CC1CCCC(NC(=S)Nc2ccc(SC(F)F)cc2)C1C (centres undefined) | 3 | 68* | 0.3 | -6 | 1.1
O=C(Cn1c(=O)sc2ccccc21)Nc1ccccc1 | 9 | 43 | 0.6 | 60* | 0.4
Cc1ccc(S(=O)(=O)NCC(=O)Nc2ccc(C(F)(F)F)cc2)cc1 | 9 | 24 | 0.8 | 9 | 0.9
O=C(CCS(=O)(=O)c1ccc(Br)s1)NCc1ccc2c(c1)OCO2 | 6 | 35 | 0.6 | 81* | 0.2
O=C(NC1CCCCC1)C1Cc2ccccc2CN1S(=O)(=O)c1ccc(F)cc1 (centres undefined) | 7 | nt | nt | nt | nt
CCOC(=O)c1cccnc1SCC(=O)NCc1ccccc1 | 16 | 98* | 0 | 92* | 0.1
CNc1nc(Oc2ccc(=O)n(C)n2)nc(N2CCOCC2)n1 | 6 | -10 | 1.1 | -6 | 1.1
COC(=O)c1ccc(CSc2nc(C)nc3c2c(=O)n(C)c(=O)n3C)o1 | 13 | nt | nt | nt | nt
